In PubChem BioAssay AID1159580 (chemical genetic matrix, 2015):
Values joined by “and” are separate entries in the source; they are usually repeats but may differ in a detail not shown here. Identical values can stand only once. Among all 5,500 compounds or so, about 2,000 (36%) were called active. About 18% were inconclusive and are not listed. The list shows a part of the results. A number with no mark means an inactive call. No stated cut-off is given here; in the data, active means normalized growth mostly below about 0.91 (no sharp cut-off); inconclusive means no clear call, values can overlap the other calls; inactive means mostly above about 0.92.

Assay: chemical genetic growth profiling, strain panel (AID 1159580);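 further: tested at 20 µM; growth read once vehicle control cultures reached saturation at 30 °C; 1 = growth at the plate median or of vehicle wells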
Details: S. cerevisiae deletion strains, growth OD

## CC(C)N(CCC(C(N)=O)(c1ccccc1)c1ccccn1)C(C)C (stereo not drawn)
Locus YAL013W, strain DEP1, stronger effect = lower value
  normalized growth: 0.959
Locus YAL021C, strain ccr4, stronger effect = lower value
  normalized growth: 0.0708 (active)
Locus YAL026C, strain drs2, stronger effect = lower value
  normalized growth: 0.0629 (active)
Locus YAL030W, strain snc1, stronger effect = lower value
  normalized growth: 0.233 (active)
Locus YAL040C, strain CLN3, stronger effect = lower value
  normalized growth: 0.969 and 1.02
Locus YBL061C, strain skt5, stronger effect = lower value
  normalized growth: 0.15 (active)
Locus YBR009C, strain hhf1, stronger effect = lower value
  normalized growth: 0.103 (active)
Locus YBR021W, strain FUR4, stronger effect = lower value
  normalized growth: 0.984
Locus YBR023C, strain chs3, stronger effect = lower value
  normalized growth: 0.171 (active)
Locus YBR171W, strain sec66, stronger effect = lower value
  normalized growth: 0.0831 (active)
Locus YBR229C, strain ROT2, stronger effect = lower value
  normalized growth: 0.998
Locus YBR231C, strain swc5, stronger effect = lower value
  normalized growth: 0.0926 (active)
Locus YBR279W, strain paf1, stronger effect = lower value
  normalized growth: 0.0794 (active)
Locus YCL011C, strain gbp2, stronger effect = lower value
  normalized growth: 0.062 (active)
Locus YCL016C, strain dcc1, stronger effect = lower value
  normalized growth: 0.251 (active)
Locus YCL029C, strain bik1, stronger effect = lower value
  normalized growth: 0.963
Locus YCL061C, strain MRC1 (second series), stronger effect = lower value
  normalized growth: 0.993 and 1.01
Locus YCL061C, strain MRC1, stronger effect = lower value
  normalized growth: 0.0703 (active)
Locus YCL069W, strain vba3, stronger effect = lower value
  normalized growth: 0.0939 (active)
Locus YCR088W, strain abp1, stronger effect = lower value
  normalized growth: 0.0673 (active)
Locus YDL005C, strain med2, stronger effect = lower value
  normalized growth: 0.937
Locus YDL035C, strain GPR1, stronger effect = lower value
  normalized growth: 1.04
Locus YDL040C, strain nat1, stronger effect = lower value
  normalized growth: 0.471 (active)
Locus YDL074C, strain BRE1, stronger effect = lower value
  normalized growth: 0.976
Locus YDL101C, strain DUN1, stronger effect = lower value
  normalized growth: 0.988
Locus YDL185W, strain tfp1, stronger effect = lower value
  normalized growth: 0.971
Locus YDL192W, strain arf1, stronger effect = lower value
  normalized growth: 0.995
Locus YDR001C, strain nth1, stronger effect = lower value
  normalized growth: 0.0635 (active)
Locus YDR069C, strain doa4, stronger effect = lower value
  normalized growth: 0.0647 (active)
Locus YDR101C, strain arx1, stronger effect = lower value
  normalized growth: 0.983
Locus YDR137W, strain rgp1, stronger effect = lower value
  normalized growth: 0.0968 (active)
Locus YDR150W, strain NUM1, stronger effect = lower value
  normalized growth: 0.989 and 1 and 1.01
Locus YDR159W, strain sac3, stronger effect = lower value
  normalized growth: 0.388 (active)
Locus YDR162C, strain NBP2, stronger effect = lower value
  normalized growth: 1.01
Locus YDR195W, strain ref2
  normalized growth: 0.12 (active)
Locus YDR297W, strain sur2, stronger effect = lower value
  normalized growth: 0.0705 (active)
Locus YDR318W, strain mcm21, stronger effect = lower value
  normalized growth: 0.998
Locus YDR334W, strain swr1, stronger effect = lower value
  normalized growth: 0.0666 (active)
Locus YDR335W, strain msn5, stronger effect = lower value
  normalized growth: 0.0613 (active)
Locus YDR363W, strain ESC2, stronger effect = lower value
  normalized growth: 0.982 and 0.999
Locus YDR388W, stronger effect = lower value
  normalized growth: 0.99
Locus YDR392W, strain spt3, stronger effect = lower value
  normalized growth: 0.112 (active)
Locus YDR502C, strain sam2, stronger effect = lower value
  normalized growth: 0.992
Locus YEL003W, strain gim4, stronger effect = lower value
  normalized growth: 0.0565 (active)
Locus YEL037C, strain rad23, stronger effect = lower value
  normalized growth: 0.0584 (active)
Locus YEL061C, strain CIN8 (second series), stronger effect = lower value
  normalized growth: 0.0634 (active)
Locus YEL061C, strain CIN8, stronger effect = lower value
  normalized growth: 0.996
Locus YER002W, strain NOP16, stronger effect = lower value
  normalized growth: 0.995 and 1
Locus YER015W, strain faa2, stronger effect = lower value
  normalized growth: 0.0627 (active)
Locus YER016W, strain bim1, stronger effect = lower value
  normalized growth: 0.0943 (active)
Locus YER110C, stronger effect = lower value
  normalized growth: 0.977
Locus YER111C, strain swi4, stronger effect = lower value
  normalized growth: 0.082 (active)
Locus YER155C, strain BEM2 (second series), stronger effect = lower value
  normalized growth: 0.1 (active)
Locus YER155C, strain BEM2, stronger effect = lower value
  normalized growth: 0.989
Locus YER167W, strain BCK2, stronger effect = lower value
  normalized growth: 0.986
Locus YFR010W, strain ubp6, stronger effect = lower value
  normalized growth: 0.0698 (active)
Locus YGL078C, strain dbp3, stronger effect = lower value
  normalized growth: 0.99
Locus YGL086W, strain mad1, stronger effect = lower value
  normalized growth: 1
Locus YGL167C, strain pmr1, stronger effect = lower value
  normalized growth: 0.563 (active)
Locus YGL173C, strain kem1, stronger effect = lower value
  normalized growth: 0.114 (active)
Locus YGL227W, strain vid30, stronger effect = lower value
  normalized growth: 0.0631 (active)
Locus YGL240W, strain doc1, stronger effect = lower value
  normalized growth: 0.129 (active)
Locus YGL248W, strain PDE1, stronger effect = lower value
  normalized growth: 0.98
Locus YGL253W, strain hxk2, stronger effect = lower value
  normalized growth: 0.0581 (active)
Locus YGR078C, strain PAC10, stronger effect = lower value
  normalized growth: 0.99 and 1.04
Locus YGR135W, strain pre9, stronger effect = lower value
  normalized growth: 0.952
Locus YGR252W, strain gcn5, stronger effect = lower value
  normalized growth: 0.997
Locus YHR013C, strain ard1, stronger effect = lower value
  normalized growth: 0.114 (active)
Locus YHR027C, strain rpn1, stronger effect = lower value
  normalized growth: 0.0639 (active)
Locus YHR030C, strain SLT2, stronger effect = lower value
  normalized growth: 0.997 and 1
Locus YHR079C, strain IRE1 (second series), stronger effect = lower value
  normalized growth: 0.995
Locus YHR079C, strain IRE1, stronger effect = lower value
  normalized growth: 0.968
Locus YHR094C, strain hxt1, stronger effect = lower value
  normalized growth: 0.976
Locus YHR129C, strain ARP1, stronger effect = lower value
  normalized growth: 0.999
Locus YHR142W, strain chs7, stronger effect = lower value
  normalized growth: 0.0788 (active)
Locus YHR200W, strain rpn10, stronger effect = lower value
  normalized growth: 0.999
Locus YIL066C, strain RNR3, stronger effect = lower value
  normalized growth: 0.992
Locus YIL073C, strain SPO22, stronger effect = lower value
  normalized growth: 0.912
Locus YIL125W, strain kgd1, stronger effect = lower value
  normalized growth: 1
Locus YIR030C, strain dcg1, stronger effect = lower value
  normalized growth: 0.973
Locus YJL092W, strain hpr5, stronger effect = lower value
  normalized growth: 0.0644 (active)
Locus YJL095W, strain BCK1 (second series), stronger effect = lower value
  normalized growth: 0.17 (active)
Locus YJL095W, strain BCK1, stronger effect = lower value
  normalized growth: 0.966 and 1.01
Locus YJL115W, strain asf1, stronger effect = lower value
  normalized growth: 0.0925 (active)
Locus YJL129C, strain trk1, stronger effect = lower value
  normalized growth: 0.0869 (active)
Locus YJL134W, strain LCB3, stronger effect = lower value
  normalized growth: 0.998
Locus YJL154C, strain vps35, stronger effect = lower value
  normalized growth: 0.0659 (active)
Locus YJL164C, strain tpk1, stronger effect = lower value
  normalized growth: 0.13 (active)
Locus YJL166W, strain qcr8, stronger effect = lower value
  normalized growth: 0.0729 (active)
Locus YJL168C, strain set2, stronger effect = lower value
  normalized growth: 0.996
Locus YJL187C, strain SWE1 (second series), stronger effect = lower value
  normalized growth: 0.977
Locus YJL187C, strain SWE1, stronger effect = lower value
  normalized growth: 0.468 (active)
Locus YJR043C, strain POL32, stronger effect = lower value
  normalized growth: 1.05
